Values joined by “and” are separate entries in the source; they are usually repeats but may differ in a detail not shown here. Equal entries are not always repeated. About 6,100 (1.1%) of roughly 580,000 compounds were called active. About 15% were inconclusive and are not listed. This is one part of a sample in which actives are shown more often than they occur. Values without a mark were called inactive. Calls follow the shape of the dose curve; as a rule, active = well fitted inhibition curve with a large enough effect; inconclusive = small, poorly fitted or top-dose-only effect, or another doubt; inactive = no such curve, though single readings can be large or run the other way.
Target: Polyunsaturated fatty acid lipoxygenase ALOX12 (Homo sapiens) (UniProt P18054)
Assay: Primary qHTS assay for inhibitors of human arachidonate 12S-lipoxygenase (ALOX12): Round 2
Conditions: purified 12hLO, xylenol orange hydroperoxide absorbance; series mostly up to 108 µM; activity change, negative = inhibition: at the top concentration
From the text: Assay Provider: Theodore R. Holman Ph.D. University of California, Santa Cruz, California Human lipoxygenase 12hLO is a member of the closely related lipoxygenase family of enzymes which catalyze the site-specific oxidation of arachidonic acid to various hormone precursor molecules and as such is a candidate for drug development in a variety of disease areas, such as cancer and inflammation. Inhibition of 12hLO activity was screened by utilizing arachidonic acid as a substrate. The extent of hydroperoxide product formation was measured by a secondary chromogenic reaction in which xylenol orange (XO, Sigma-Aldrich, cat. number 39,818-7) reacts with the ferric ions produced from the reaction between the hydroperoxide and ferrous ions. The Fe (III)-XO complex is characterized with red-shifted absorbance at 560 nm. A purified preparation of human 12hLO was supplied by Dr. Holman laboratory, University of California, Santa Cruz.
PROTOCOL TABLE SEQUENCE No. (e.g., 1, 2, 3, etc.); […] (e.g., Cells, Incubation, Reagent, etc.); VALUE; DESCRIPTION 1; Enzyme; 3 uL; 150 nM 12hLO enzyme solution dispensed in 1536-well Greiner black, clear bottom plates. 2; Compound; 23 nL; compounds and controls were added. 3; Incubate; 15 min; room temperature. 4; Substrate; 1 uL; 40 uM arachidonic acid (final concentration). 5; Incubate; 30 min; room temperature. 6; Reagent; 4 uL; Fe-XO solution was added to each well. 7; Incubation; 30 min; room temperature 8; Detector; absorbance; Read 1 at 405 nm absorbance using ViewLux (Perkin-Elmer) CCD imager. 9; Detector; absorbance; Read 2 at 573 nm absorbance using ViewLux (Perkin-Elmer) CCD imager. NOTES (numbers refer to sequence above) 1; 150 nM 12hLO (final concentration) in buffer solution (25 mM Hepes, 0.01% Triton X-100, pH 7.0) was dispensed in columns 1, 2, 5-48. Column 1 is neutral (100% activity). Buffer only was dispensed in columns 3 and 4 as no enzyme negative controls. The plates were covered with metal lids with gas-exchange holes. 2; Compounds were pin transferred via a Kalypsys Pin Tool (Wako USA) in column 5-48. Control compound was transferred in column 2, titration of nordihydroguaiaretic acid (NDGA, Sigma-Aldrich, N5023) with top concentration of 20 mM in DMSO then 1:3 dilution in duplicate. Dilution factor of 23 nL into 4 uL final assay volume. 3; Covered assay plates were incubated for 15 min at room temperature. 4; Substrate was added to start the reaction; 40 uM arachidonic acid (Sigma-Aldrich, St. Louis, MO) was dispensed throughout the plate. 6; Chromogenic detection reagent solution (divalent iron/xylenol orange, Fe-XO) was added to each well: 200 uM xylenol orange, 300 uM ferrous ammonium sulfate prepared freshly in 50 mM sulfuric acid. 8, 9; Two absorbance readouts were obtained at 405 nm and at 573 nm using a ViewLux high-throughput CCD plate imager (Perkin-Elmer). The 573 to 405 (Read 2 / Read 1) absorbance ratio was used to compute reaction progress.
% is scaled to controls: 0 for no effect and ±100 for the full control effect; potency is read from the fitted curve at half-maximal effect.

Polyunsaturated fatty acid lipoxygenase ALOX12 (Homo sapiens), sequence (P18054 whole entry, looked up): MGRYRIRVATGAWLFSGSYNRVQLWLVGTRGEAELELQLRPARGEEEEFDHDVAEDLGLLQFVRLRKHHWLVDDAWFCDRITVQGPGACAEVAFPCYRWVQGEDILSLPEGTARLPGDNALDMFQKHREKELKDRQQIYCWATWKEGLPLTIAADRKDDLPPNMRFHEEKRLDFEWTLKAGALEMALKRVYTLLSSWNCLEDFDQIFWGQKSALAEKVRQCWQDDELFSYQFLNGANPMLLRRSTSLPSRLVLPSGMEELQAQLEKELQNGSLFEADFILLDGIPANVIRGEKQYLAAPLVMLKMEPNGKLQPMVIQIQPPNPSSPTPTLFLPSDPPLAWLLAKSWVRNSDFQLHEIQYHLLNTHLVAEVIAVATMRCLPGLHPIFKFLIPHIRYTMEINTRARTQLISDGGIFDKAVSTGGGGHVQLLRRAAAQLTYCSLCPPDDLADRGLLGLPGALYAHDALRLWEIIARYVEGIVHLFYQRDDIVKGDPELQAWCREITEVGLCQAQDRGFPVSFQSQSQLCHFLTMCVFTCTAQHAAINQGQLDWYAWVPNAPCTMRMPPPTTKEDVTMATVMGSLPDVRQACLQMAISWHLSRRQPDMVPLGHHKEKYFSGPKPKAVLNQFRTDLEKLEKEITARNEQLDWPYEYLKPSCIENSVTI

Row | Structure (SMILES) | activity change, negative = inhibition | Potency
1 | c1ccc(CNc2ncncc2-c2cccnc2)cc1 |  | 39.8 µM (active)
2 | O=C(NCC1CCOCC1)C1COc2ccccc2O1 (configuration not stated) | 38% | 
3 | CCn1cc(CN2CCCC23CCN(c2ccc(C(F)(F)F)cn2)CC3)cc1C#N | 52.7% | 
4 | CCNC(=O)C1CCCN1S(=O)(=O)c1ccc(Br)s1 (configuration not stated) | 4.48% | 
5 | CCOc1ccc2[nH]c(=S)sc2c1 |  | 35.5 µM (active)
6 | C/C(=N\NC(=O)C1CC1)C(C)C | 31.5% | 
7 | Cc1oc(-c2ccccc2)nc1Cn1ncc2ccccc2c1=O | -5.85% | 
8 | COc1cccc(-c2cc(C(=O)NCCC(C)C)c3ccccc3n2)c1 | 14.8% | 
9 | COC(=O)c1ccccc1NS(=O)(=O)c1ccc2c(c1)CCCN2C(C)=O | -8% | 
10 | Cc1ccc2nc(COc3cccc(NC(=O)c4cccc(Cl)c4)c3)cc(=O)n2c1 | -35.3% | 
11 | Cc1ccc(C(CNC(=O)c2cc3ccccc3oc2=O)N(C)C)o1 (configuration not stated) | 8.45% | 
12 | CSc1ccc(/C=N/Nc2c(Cl)cc(Cl)cc2Cl)cc1 |  | 4.47 µM (active)
13 | CC(C)(C)C(=O)N1CCC(c2nn(-c3ccc(F)cc3)c(=O)[nH]2)CC1 | 3.33% [at 176 µM] | 
14 | Cn1nc(C(C)(C)C)cc1NC(=O)c1cccc(F)c1 | -45% | 
15 | Cc1ncc(-c2ccc(S(=O)(=O)Nc3ccc(F)c(F)c3)cc2)o1 | -25.2% | 
16 | CCC(CC)C(=O)Nc1ccc(S(=O)(=O)Nc2nccs2)cc1 | -10.7% | 
17 | COC(=O)c1ccc2nc(C3CCCCC3)c(Cc3cccc(F)c3)n2c1 | -27.2% | 
18 | CCc1ccc(-c2csc(NC(=O)c3nn(CC)c(=O)c4ccccc34)n2)cc1 | 16.7% | 
19 | Cc1ccc(C(C)NC(=O)CCc2nc(C(C)C)no2)o1 (configuration not stated) | 8.08% | 
20 | CCN(CC)C(=O)[C@@H](C)C1CC[C@@]2(C)Cc3sc(N)nc3[C@@H](C)[C@@H]2[C@H]1O (some centres not stated) | 48% [at 176 µM] | 
21 | COc1ccc(C(=O)c2sc(Nc3cccc(F)c3)nc2N)cc1 | 3.41% | 
22 | N#Cc1ccccc1Sc1ccccc1C(=O)OCC(=O)NC1CCCCC1 | -7.61% | 
23 | O=C(C(c1ccccc1)c1ccccc1)N(Cc1ccco1)C1CC1 | -2.19% | 
24 | COC(=O)c1ccc2nc(-c3cccc(Br)c3)c(Cc3ccccc3C(F)(F)F)n2c1 | 0% | 
25 | COc1ccc(NC(=O)c2nn(C)c(=O)c3ccccc23)cc1OC(F)F | 11.9% | 
26 | CC1CC(C)(C)NC(=S)N1CCC(=O)N1CCN(Cc2ccccc2)CC1 (configuration not stated) | -2.83% | 

Row | Structure (SMILES) | activity change, negative = inhibition | Potency
27 | Cc1nnc(SCC(=O)NNC(=O)c2ccc(Cl)cc2)n1CC1CCCO1 (configuration not stated) | 0.528% | 
28 | COc1ccc(NC(=O)c2ccc(Br)o2)cc1NC(=O)c1ccccc1C | -25.8% | 
29 | COc1ccc(C2NC(=O)C(=O)/C2=C(\O)c2ccc(Cl)cc2)cc1OC (configuration not stated) |  | 28.2 µM (active)
30 | CCc1nnc(NC(=O)C2CC(=O)N(c3ccc4c(c3)OCCO4)C2)s1 (configuration not stated) | 6.52% | 
31 | CC(C)CC(CC(C)C)=NNC(=O)COc1ccc(C#N)cc1 | -15.3% | 
32 | Cn1c(C(=O)NCCNC(=O)c2cccc(F)c2)cc2ccccc21 | 16.2% | 
33 | CC(=O)Nc1cccc(C(=O)N2CCC3(CC2)NC(=O)N(c2cccc(Cl)c2)N3)c1 |  | 1.41 µM (active)
34 | O=C(Cc1cccc(Cl)c1)N1CCC(c2nn(-c3ccc(Cl)cc3)c(=O)[nH]2)CC1 |  | 20 µM (active)
35 | Clc1cccc(-n2ncc3c(NCCc4ccccc4)ncnc32)c1 |  | 44.7 µM (active) and 8.91 µM (active)
36 | CC(C)Oc1ccc(Cc2n[nH]c(=S)n2Cc2ccccc2)cc1Cl | -6.13% | 
37 | COc1ccc2cc(CNC(=O)c3nccnc3N)ccc2c1 | -2.78% | 
38 | CCOc1ccc(NC(=O)C(=O)c2c[nH]c3ccccc23)cc1 | -5.79% | 
39 | CC(C)C(=O)N1CCN(C(=O)c2cc3ccccc3n2C)CC1 | -28.6% | 
40 | COC(=O)C[C@@H]1C=C[C@@H](NS(=O)(=O)c2cccc(OC)c2)[C@@H](CO)O1 | -25.2% | 
41 | CN1C(=O)c2ccc(NC(=O)C(F)(F)C(F)(F)C(F)(F)F)cc2C1=O | 16.5% | 
42 | COc1ccc(CCN2C(=O)c3[nH]nc(-c4ccccc4O)c3C2c2ccc(C)cc2)cc1OC (configuration not stated) | -5.81% | 
43 | Cc1ccc(NC(=O)c2oc(=O)c3ccccc3c2-c2ccccc2)c(C)c1 | -8.51% | 
44 | CCc1ccc(C(=O)Nc2ccc(Cl)cc2)cc1S(=O)(=O)N1CCOCC1 | -4.05% | 
45 | CC/C(=C(/c1ccccc1)c1ccc(OCC[N+](C)(C)C)cc1)c1ccccc1 |  | 44.7 µM (active)
46 | S=C(NCCc1ccc(Cl)cc1)Nc1ccc(Oc2ccccc2)cc1 |  | 17.8 µM (active)
47 | S=C(Cc1ccccc1)SC/C=C/c1ccccc1 | 12.7% | 
48 | CCCCn1nc(C(=O)Nc2cc(Cl)ccc2C)c2ccccc2c1=O | 3.35% | 
49 | CCCNC(=O)C1(C)CCCN(Cc2cccc(C(F)(F)F)c2)C1 (configuration not stated) | -21.5% | 
50 | CC(=O)c1c(N2CCOCC2)nc(=S)n(-c2cc(C)ccc2C)c1C | -29.5% [at 57.4 µM] | 
51 | Cc1cc2ccccc2n1CC(=O)Nc1ccc(Oc2ccccc2)cc1 | -0.868% | 
52 | CCN1C(=O)COc2ccc(NC(=O)c3cc(=O)c4cc(Cl)c(C)cc4o3)cc21 | 6.24% | 

Source: PubChem BioAssay AID1671190 (National Center for Advancing Translational Sciences (NCATS), 2021)
